# Source: PubChem (several laboratories)
# Sampled rows, rich in hits. Any-hit rate of the full collection: about 3.6%.
# TROY signal inh – TROY signaling inhibition; Q293 LMP1-TROYcd NF-kB luciferase reporter, 4 h; inhibition, % at 10 µM; hit rate 0.98% among 360,000;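 active = compounds whose plate-normalised and pattern-corrected inhibition of the luciferase reporter signal at the single screening dose is 50% or more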
# EBV LMP1 NFkB – reduces LMP1-driven NF-kappaB luciferase signal | inhibition, % at 12.5 µM | LMP1-induced NF-kappaB luciferase reporter cells, luminescence | AID 504558 | hit rate 0.69% among 350,000; in the data active = inhibition above about 41%; inconclusive = no clear call, values can overlap the other calls;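 note: 0% = neutral control wells and 100% = reference inhibitor control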
# HSF-1 act – increases HSF-1 driven luciferase reporter signal | NIH3T3-HGL HSF-1 luciferase reporter, MG132, 8 h; 100% = twice DMSO control signal | activation, % at 9 µM | hit rate 1.7% among 300,000;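 active = mean replicate activation of at least 50% with a set share of replicates each reaching 50%; inconclusive = only one of those two conditions met; inactive = mean below 50% and too few replicates reaching it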;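 note: 0% = median of the neutral control wells and 100% = twice that signal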
# HSF1 inh – HSF1 inhibition | NIH3T3-HGL HSE-luciferase, MG132-induced, luminescence 8 h; stronger effect = lower value | AID 2098 | activity change, negative = inhibition, % at 7.5 µM (by protocol) | hit rate 0.77% among 300,000;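 active = more than half of replicate wells show activity change below -50%, luminescence cut by over half; inconclusive = some wells, but at most half, below -50%; inactive = no replicate well below -50%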;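 note: luciferase reports HSF-1 transcriptional activity via heat shock element; 0% = median of DMSO wells and -100% = zero luminescence signal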
# TWEAK Fn14 block – blocks TWEAK-Fn14 interaction in a reporter cell assay | TWEAK-stimulated Fn14 reporter cells, luciferase luminescence, 8 h | inhibition, % at 10 µM | hit rate 2% among 360,000; in the data active = inhibition above about 50%
# LGR2 antag – blocks bursicon-induced cAMP signaling via Drosophila LGR2. HEK293 LGR2, CRE-luciferase, bursicon-stimulated, 4 h. inhibition, % at 9.99 µM. hit rate 0.35% among 380,000;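 active = drop in luminescence signal, shown as inhibition above about 50% in the replicate tests, limit read from the data, passing the limit was not always enough; inconclusive = probably only some replicates passing the limit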;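 note: agonist challenge used bursicon conditioned medium at about half maximal strength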
# An asterisk follows results filed as active; ? = inconclusive; . = not tested or not shown.
SMILES,TROY signal inh,EBV LMP1 NFkB,HSF-1 act,HSF1 inh,TWEAK Fn14 block,LGR2 antag
N=C1S/C(=C\c2ccco2)C(=O)N1c1ccc2c(c1)OCO2,6,-9,32,13,-6,-48
COc1ccc(CCN2C(=O)CSC2=Nc2ccc(C(C)C)cc2)cc1OC,38,21,6,-2,58*,1
c1c2c(cc3sc(N4CCOCC4)nc13)OCO2,-48,-1,41,11,41,.
Cc1cc(C)cc(Nc2ncc3c(n2)CCCC3=O)c1,16,27,27,9,71*,37
Cc1ccc(S(=O)(=O)Nc2ccc3c(c2)C(=O)N([C@@H](C)CO)C[C@H](C)[C@@H](CN(C)C(=O)CCCN(C)C)OCCCC[C@H](C)O3)cc1,.,.,.,.,.,8
COc1ccc(NC(=O)c2ccccn2)cc1,57*,52*,4,-19,84*,.
O=C(Nc1ccccc1)c1nnsc1S(=O)c1ccc(Cl)cc1 (stereo unspecified),-11,-21,157*,208,3,.
Cn1c(N)c(C(=O)CSc2nn(-c3ccc(F)cc3)c(=S)s2)c(=O)n(C)c1=O,47,11,.,.,60*,-4
C[C@H]1CCCCO[C@@H](CN(C)Cc2ccc3c(c2)OCO3)[C@@H](C)CN([C@@H](C)CO)C(=O)c2cc(NS(=O)(=O)c3ccc(Cl)cc3)ccc2O1,.,.,.,.,.,-12
COCCn1c(SCC(=O)NC2CCCCC2)nc2c(c1=O)SCC2,2,4,58*,23,4,-5
Cc1cc(=O)[nH]c(N/N=C/c2cccs2)n1,-23,-10,-24,-7,-30,-12
CC(=Cc1ccccc1)C(=O)c1ccccc1,-16,-8,.,.,-7,2
CCNC(=O)C1(C)CCN(C(=O)c2ccc(F)cc2Cl)C1 (stereo unspecified),2,.,.,.,89*,2
CCc1cc(C(=O)NNC(=S)Nc2cccc(C)c2)cs1,-71,-18,37,14,-7,.
Cc1ccc2c(c1)/C(=N/O)CCS2,-12,8,13,-9,65*,.
O=C(CCN1C(=O)/C(=C/c2ccc(F)cc2)SC1=S)NCCCn1ccnc1,-4,0,-69,-59*,-3,10
CCOC(=O)c1ccc(N=c2sc(C(=O)OC)cc(=O)n2CCCN2CCOCC2)cc1,8,14,45,29,22,27
CN(C)c1ccc(NC(=O)C2C3C=CC(C3)C2C(=O)O)cc1 (stereo unspecified),-5,-4,-1,-9,42,-15
COc1ccc(S(=O)(=O)N(C)C[C@H]2Oc3c(NC(=O)Nc4ccc(C(F)(F)F)cc4)cccc3C(=O)N([C@H](C)CO)C[C@H]2C)cc1,.,.,.,.,.,4
O=C(C[C@@H]1C=C[C@@H](NS(=O)(=O)c2ccc(F)cc2)[C@@H](CO)O1)NCc1ccncn1,.,.,.,.,.,20
COc1ccc(N=Nc2ccc3ccccc3c2)c(O)c1,63*,-39,-55,-41,81*,60*
CCN(CC)CCn1c(NC(=O)c2ccc(C)cc2)nc2ccccc21,-5,-22,57*,14,-28,-31
CC(C)c1ccc(/C=C(\NC(=O)c2ccccc2)C(=O)NCCCn2ccnc2)cc1,-21,.,59*,22,23,-5
COc1ccc(C(NC(C)=O)c2ccc3cccnc3c2O)c(OC)c1 (stereo unspecified),8,59*,7,2,3,.
CC(C)c1ccc2oc(=O)cc(CN3CCCCC3)c2c1,-2,-13,-62,-54*,-9,-6
SMILES,TROY signal inh,EBV LMP1 NFkB,HSF-1 act,HSF1 inh,TWEAK Fn14 block,LGR2 antag
COc1cc(/C=N/Nc2nc3ccccc3[nH]2)cc(OC)c1O,11,4,149*,146,50,-20
C/C(=N/NC(=O)c1cccs1)c1c(C)[nH]n(-c2nc3ccccc3s2)c1=O,-8,21,-43,-27,23,0
COc1ccc(C(NC(=O)c2ccc(=O)[nH]c2)C(=O)Nc2ccc(C(C)C)cc2)cc1 (stereo unspecified),7,7,-72,-61*,-4,-21
O=C(O)COc1ccc(/C=N/NC(=O)c2ccccc2Br)cc1,-21,-1,-74,-67*,-9,.
CCN1CCN(c2cc3c(cc2F)c(=O)c(C(=O)O)cn3C2CC2)CC1,-9,-8,-10,-1,60*,-15
O=C(Nc1ccc(-c2nc3cc(Cl)ccc3o2)cc1)C1CCCO1 (stereo unspecified),10,-30,6,13,50*,.
Cc1ccc(S(=O)(=O)Nc2ccc3c(c2)C(=O)N([C@@H](C)CO)C[C@@H](C)[C@H](CN(C)S(=O)(=O)c2ccc(Cl)cc2)O3)cc1,.,.,.,.,.,12
Oc1c(N=NC(=S)Nc2ccccc2F)c2ccccc2n1Cc1ccc(F)cc1,-5,51*,-27,-16,-11,18
c1ccc2c(c1)Cn1nnnc1-2,16,-8,-44,-30,14,-2
O=C(Cn1c2ccccc2c(=O)c2ccccc21)N/N=C/c1ccc(N2CCCC2)c([N+](=O)[O-])c1,35,14,5,6,65*,-8
O=C(Nc1cccc(/C=C/c2nc3ccccc3c(=O)[nH]2)c1)c1ccccc1Cl,38,-26,26,27,72*,-42
COc1cccc(-c2cnc3c(c2)C(=O)N([C@H](C)CO)C[C@@H](C)[C@H](CN(C)C(=O)CN(C)C)O3)c1,.,.,.,.,.,5
CCSc1nsc(NC(=O)Nc2cccc(F)c2)n1,48,25,3,-10,55*,-1
O=C(Nc1nccs1)c1sc2cc(Cl)ccc2c1Cl,-105,-3,56*,26,102*,.
CO[C@@H]1CN(C)C(=O)c2cc(NC(C)=O)ccc2OC[C@H](C)N(C(=O)C2CCCCC2)C[C@@H]1C,.,.,.,.,.,13
O=C(CCCc1ccccn1)c1ccccc1,43,27,.,.,84*,44
Cc1ccc2nc(NC(=O)c3ccccn3)sc2c1,86*,82*,-25,-5,98*,103*
N#C[C@H]1[C@@H](c2ccc(C#Cc3ccccc3F)cc2)[C@H](CO)N1C(=O)C1CCC1,.,.,.,.,.,0
COc1cccc(C(=O)Nc2ccc3c(c2)C(=O)N(C)C[C@@H](OC)[C@H](C)CN(C(=O)C2CC2)[C@H](C)CO3)c1,.,.,.,.,.,-11
COc1ccccc1-c1cnc2c(c1)C(=O)N([C@@H](C)CO)C[C@@H](C)[C@H](CN(C)Cc1cncnc1)O2,.,.,.,.,.,-3
Cc1cccc(Oc2sc(C(=O)c3ccccc3)c(N)c2C#N)c1C,-72,-10,12,1,29,.
CN(Cc1ccccc1)C(=O)NC1CCCCC1,-10,3,-18,1,9,.
COc1ccc2c(CC(=O)OCC(=O)N3CCc4ccccc43)coc2c1,-63,7,-11,-5,-49,.
